Substitutions are numbered along the chain they refer to. The full ranking holds about 5,800 sequences; the median of “enrichment r” is about 0.54, and the highest 2% start at about 16. For the sample, the highest values were picked, then their nearest neighbours and some sequences at random.
B1: chr11:13729208:13729309:+|3pUTR|ENSG00000197601|unk|FALSE|unique (ssRNA)
RNA: GGGAGUUCUACAGUCCGACGAUCAAAGUUGGUAGAUAUUUGAUUCUUCAUUUUUUGUUUUUUUCAUUAGUUGAAGUGGGUUUUAGUUUUGUUUAAAAUUAUAACCAGCGUAUUUUCACAUCAUUCUGUAAGUUAAAUGAUAUCCAACAGAGGAUUGAGCAUCA
B2: chr17:48622902:48623135:-|CDS|ENSG00000170689|control|control|control (ssRNA)
RNA: GGGAGUUCUACAGUCCGACGAUCUACCAGACGCUGGAGCUAGAGAAGGAGUUUCUGUUCAAUAUGUACCUCACCAGGGACCGUAGGCACGAAGUGGCCAGACUCCUCAAUCUGAGUGAGAGACAAGUCAAAAUCUGGUUUCAGCAACAGAGGAUUGAGCAUCA
B3: chr13:99866285:99866388:+|CDS|ENSG00000125246|unk|FALSE|unique (ssRNA)
RNA: GGGAGUUCUACAGUCCGACGAUCUAUUCUCUACGCCCGGCAAAAGAUUGUUGUCAUAGCGAAAGCCUUUGGUCUCCAAGCCAUAGAUCUGGUGUACAUUGACUUUCGAGAUGGAGCUGGGCUGCUUAGACAGUCACGAGAAGGCAACAGAGGAUUGAGCAUCA
B4: ENSG00000198589:be:win_1301|CDS|ENSG00000198589|bound_else_gene|NA|bound_elsewhere_windowed (ssRNA)
RNA: GGGAGUUCUACAGUCCGACGAUCCAUCUCCUAAGGACAACCCUUCAAUUUUUGUUCAUUCACCACAUGCACUCAUGCUCCAGGAUGUAAAGGCAGUUUUAACACAUUCCAUCCAAAGUGCAAUGCAUUCAAUUGGAGGAGUACCAACAGAGGAUUGAGCAUCA
B5: chr15:59095394:59095499:+|3pUTR|ENSG00000157450|unk|FALSE|unique (ssRNA)
RNA: GGGAGUUCUACAGUCCGACGAUCUAAAUACCAUCCUUAAUACUGGGAACAGAAUACAACCCAUAUAAAUCAGAUGCAGGUGGUAGUCACAUCACCAGAGUGAUCAGUAUAAAUUUUCUUGGUGUAUCCUUUUCCUUUCAACACCAACAGAGGAUUGAGCAUCA
B6: chr1:193029531:193029688:-|CDS|ENSG00000116750|unk|FALSE|unique (ssRNA)
RNA: GGGAGUUCUACAGUCCGACGAUCUUGAUAUCUUCACUUUUAUAUUUUAUAGGUAAUUAAUAAUGCUUGUGCUACUCAAGCCAUAGUGAGUGUGUUACUGAACUGUACCCACCAGGAUGUCCAUUUAGGCGAGACAUUAUCAGACAACAGAGGAUUGAGCAUCA
B7: chr1:193029531:193029688:-|CDS|ENSG00000116750|unk|total|mutant (ssRNA)
RNA: B6 RNA with U49C, A50C, U83C, A84C, U125C, A126C
B8: chrX:115010634:115010735:-|CDS|ENSG00000123496|msi1|FALSE|unique (ssRNA)
RNA: GGGAGUUCUACAGUCCGACGAUCUGGAUCAUCAGAGAACAAGCCUAUCAGAUCCAGUUAUUUCACUUUUCAGCUUCAAAAUAUAGGUGAUGUAAACCAACAAACAACUUCAAAUUCAUUGUUUCUAGUUUAGGCCAUUUACAACAACAGAGGAUUGAGCAUCA
B9: chr7:30424526:30425710:-|three_prime_utr|ENSG00000106100|control|control|control (ssRNA)
RNA: GGGAGUUCUACAGUCCGACGAUCAAACUCCCUAAGUACCCGCUACAAUUCUGCAGAAAAAGAAUGUGUCUUGCGAGCUGUUGUAGUUACAGUAAAUACACUGUGAAGAGACUUUAUUGCCUAUUAUAAUUAUUUUUAUCUGAACAACAGAGGAUUGAGCAUCA
B10: chr9:137457406:137457901:-|CDS|ENSG00000165802|control|control|control (ssRNA)
RNA: GGGAGUUCUACAGUCCGACGAUCCGCCUGUCCCUCGUCUCCAACGGCUGCUACGAGGGCAGCCUCUCAGAGGAGCCCAGCAUUAGGAAGCCCGCAGGCGAGGGCCCUCAGCCUCGAGUGUACACCAUCUCUGGGGAGCCUGCCCAACAGAGGAUUGAGCAUCA
B11: chr14:44928120:44928223:-|3pUTR|ENSG00000179454|unk|total|mutant (ssRNA)
RNA: GGGAGUUCUACAGUCCGACGAUCCCGUACAGCAGGCCUCCCAGUGCUGAUGUAAAUAUUUGAGCAGUGUUCCGUACCAUUCUCCGUGCAUAUUAAUUUUUUUAUAUAUCCUUAUAAUUUCCGUUUUUUAAGAUCUUUGCUUUUCAACAGAGGAUUGAGCAUCA
B12: chr7:127374855:127374969:-|CDS|ENSG00000048405|unk|total|mutant (ssRNA)
RNA: GGGAGUUCUACAGUCCGACGAUCCCCCGAAGCCAUAUAUCCAAGUGUGGACAAACGAGAAUAUAUUAUUAAGCCCGAACCCACCGAAACUAAUCAAAAUGCAGUAUUUCAAUAUAUUUCGAGGACUGAUAAUCCUAUUGAAGUCAACAGAGGAUUGAGCAUCA
B13: chr9:21239001:21239365:-|three_prime_utr|ENSG00000228083|control|control|control (ssRNA)
RNA: GGGAGUUCUACAGUCCGACGAUCCAAAAUUUUCAAAUGUUUUCAGGAGUGUAAAGAAGCAUCAUGUAUACCUGUGCAGGCACUAGUCCUUUACAGAUGACCAUGCUGAUGUCUCCUUUCAUCUAUUUAUUUAAAUAUUUAUUUCAACAGAGGAUUGAGCAUCA
B14: chr10:62095068:62095169:+|3pUTR|ENSG00000150347|msi1|FALSE|unique (ssRNA)
RNA: GGGAGUUCUACAGUCCGACGAUCCCAUUUGCUUCAAUUAAUUAUUUACCUUCCUGUGGAAUAAUAUAUAUAUAUAUAUUUAAUAGAACCAUAGAUAGACUAGUAGAAUUUAGAUUAUAAAUGUGUGAGUGCAGAUUAUCCUGCCAACAGAGGAUUGAGCAUCA
B15: chr7:127374855:127374969:-|CDS|ENSG00000048405|unk|FALSE|unique (ssRNA)
RNA: B12 RNA with C26U, C27A, C74U, C75A, C83U, C84A
B16: ENSG00000039319:stop:overlap|stop_codon|ENSG00000039319|stop_codon|NA|stop_codon (ssRNA)
RNA: GGGAGUUCUACAGUCCGACGAUCCCAACUCUAGUUUACCAUUAGAAAUAGAAUUAGUGUUUUUCAUUAUAGAACAUCUUUUUUAGUGAAAGAAUGUGCCAUAUUACAUAUUGCAACCUAAUUUGUUAAAACUAACUCCAGCACCAACAGAGGAUUGAGCAUCA
B17: chr6:89631235:89631336:+|3pUTR|ENSG00000135299|msi1|FALSE|unique (ssRNA)
RNA: GGGAGUUCUACAGUCCGACGAUCUGAAGUUUGAAAGCUCAGAUUAAGCAAGCCAUGCCAAGAAACUGGACGAUGUGUAAGCCUAGACUCUAAAAUUCAAGAUGUGUGAAAUAAUAUAAGUCAAAAGCAAGAAAAACGUAAUCCCAACAGAGGAUUGAGCAUCA
B18: chr2:224511460:224511569:-|CDS|ENSG00000036257|unk|FALSE|bound_elsewhere (ssRNA)
RNA: GGGAGUUCUACAGUCCGACGAUCGAAAGCCAGAAAUUUUUAGCAGAAAAUAGUGCUUCAGUAUAUAUAAAGAAAGUAGAAGCUAGAAUUAAUGAAGAAAUAGAACGAGUGAUGCACUGCCUUGACAAAUCAACGGAAGAACCACAACAGAGGAUUGAGCAUCA
B19: chr14:44928120:44928223:-|3pUTR|ENSG00000179454|unk|FALSE|unique (ssRNA)
RNA: B11 RNA with C24U, C25A, C71U, C72A, C83U, C84A, C120U, C121A
B20: chr2:224511460:224511569:-|CDS|ENSG00000036257|unk|total|mutant (ssRNA)
RNA: B18 RNA with U40C, A41C, U50C, A51C, U76C, A77C, U83C, A84C, U100C, A101C
B21: chr10:62095068:62095169:+|3pUTR|ENSG00000150347|msi1|total|mutant (ssRNA)
RNA: GGGAGUUCUACAGUCCGACGAUCCCAUUUGCUUCAAUUAAUUAUUUACCUUCCUGUGGAAUAAUAUAUAUAUAUAUAUUUAACCGAACCACCGACCGACCCGCCGAAUUCCGAUUAUAAAUGUGUGAGUGCAGAUUAUCCUGCCAACAGAGGAUUGAGCAUCA
B22: ENSG00000070961:be:win_4451|3pUTR|ENSG00000070961|bound_else_gene|NA|bound_elsewhere_windowed (ssRNA)
RNA: GGGAGUUCUACAGUCCGACGAUCGUUUUGAAGCAACUGUUUAAUUUUUAAAAUUUUUGAAAACUUGCUAAUAACCUUUUGUUCAGAAUUUAGUAGAUUGUUUAAUGCAGGACAUCAACUACAUAAUGAAAGAUGCUUGAAAUGCAACAGAGGAUUGAGCAUCA

Target: MSI1 full-length (mouse, UniProt Q61474 1-362)
Sequence (Q61474 whole entry): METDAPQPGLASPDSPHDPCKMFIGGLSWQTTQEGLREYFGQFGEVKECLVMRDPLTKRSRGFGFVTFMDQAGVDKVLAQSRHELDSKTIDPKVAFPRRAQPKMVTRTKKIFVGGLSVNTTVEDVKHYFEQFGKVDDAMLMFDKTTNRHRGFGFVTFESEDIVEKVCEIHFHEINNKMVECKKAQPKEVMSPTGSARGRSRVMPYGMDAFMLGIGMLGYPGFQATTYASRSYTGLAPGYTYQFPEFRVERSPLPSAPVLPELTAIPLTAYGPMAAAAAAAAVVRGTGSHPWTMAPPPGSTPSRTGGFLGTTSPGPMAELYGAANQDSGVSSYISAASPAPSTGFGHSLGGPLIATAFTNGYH
Test: nsRBNS (natural sequence RNA bind-n-seq); RBNS binding buffer (assumed for nsRBNS): 25 mM Tris pH 7.5, 150 mM KCl, 3 mM MgCl2, 0.01% Triton X-100, 500 ug/ml BSA, 20 U/ml SUPERase-In, 4 C; UNK is unkempt and MSI1 is Musashi-1; names of the RNAs are library labels; protein concentration not given here; high values mean tight binding

| Binder | binding signal |
| --- | --- |
| B1 | 1.97 enrichment R |
| B2 | 0.411 enrichment R |
| B3 | 0.39 enrichment R |
| B4 | 0.284 enrichment R |
| B5 | 0.744 enrichment R |
| B6 | 30 enrichment R |
| B7 | 1.15 enrichment R |
| B8 | 1.74 enrichment R |
| B9 | 3.46 enrichment R |
| B10 | 0.4 enrichment R |
| B11 | 8.16 enrichment R |
| B12 | 0.508 enrichment R |
| B13 | 0.493 enrichment R |
| B14 | 21.1 enrichment R |
| B15 | 28.2 enrichment R |
| B16 | 0.848 enrichment R |
| B17 | 0.258 enrichment R |
| B18 | 36.5 enrichment R |
| B19 | 35.6 enrichment R |
| B20 | 0.432 enrichment R |
| B21 | 9.42 enrichment R |
| B22 | 0.619 enrichment R |
